Measurements reported in the supplement of paper PMC11732987, “Enantioselective OTUD7B fragment discovery through chemoproteomics screening and high-throughput optimisation” (Communications Chemistry, 2025).

Experiments:
Experiment in all cases: log2 ratio of Biotin-Ahx-Ub-VS probe labelling (fragment/DMSO); higher = less target engagement (more negative = stronger competition), active = hit call of the paper (q ≤ 0.05, log2 ratio ≤ -1)
Conditions in all cases: compound concentration: 200 uM; treatment time: 3 h
USP34 = USP34 (UniProt Q70CQ2)
USP34, sequence (Q70CQ2 whole entry, the tested form may be a part): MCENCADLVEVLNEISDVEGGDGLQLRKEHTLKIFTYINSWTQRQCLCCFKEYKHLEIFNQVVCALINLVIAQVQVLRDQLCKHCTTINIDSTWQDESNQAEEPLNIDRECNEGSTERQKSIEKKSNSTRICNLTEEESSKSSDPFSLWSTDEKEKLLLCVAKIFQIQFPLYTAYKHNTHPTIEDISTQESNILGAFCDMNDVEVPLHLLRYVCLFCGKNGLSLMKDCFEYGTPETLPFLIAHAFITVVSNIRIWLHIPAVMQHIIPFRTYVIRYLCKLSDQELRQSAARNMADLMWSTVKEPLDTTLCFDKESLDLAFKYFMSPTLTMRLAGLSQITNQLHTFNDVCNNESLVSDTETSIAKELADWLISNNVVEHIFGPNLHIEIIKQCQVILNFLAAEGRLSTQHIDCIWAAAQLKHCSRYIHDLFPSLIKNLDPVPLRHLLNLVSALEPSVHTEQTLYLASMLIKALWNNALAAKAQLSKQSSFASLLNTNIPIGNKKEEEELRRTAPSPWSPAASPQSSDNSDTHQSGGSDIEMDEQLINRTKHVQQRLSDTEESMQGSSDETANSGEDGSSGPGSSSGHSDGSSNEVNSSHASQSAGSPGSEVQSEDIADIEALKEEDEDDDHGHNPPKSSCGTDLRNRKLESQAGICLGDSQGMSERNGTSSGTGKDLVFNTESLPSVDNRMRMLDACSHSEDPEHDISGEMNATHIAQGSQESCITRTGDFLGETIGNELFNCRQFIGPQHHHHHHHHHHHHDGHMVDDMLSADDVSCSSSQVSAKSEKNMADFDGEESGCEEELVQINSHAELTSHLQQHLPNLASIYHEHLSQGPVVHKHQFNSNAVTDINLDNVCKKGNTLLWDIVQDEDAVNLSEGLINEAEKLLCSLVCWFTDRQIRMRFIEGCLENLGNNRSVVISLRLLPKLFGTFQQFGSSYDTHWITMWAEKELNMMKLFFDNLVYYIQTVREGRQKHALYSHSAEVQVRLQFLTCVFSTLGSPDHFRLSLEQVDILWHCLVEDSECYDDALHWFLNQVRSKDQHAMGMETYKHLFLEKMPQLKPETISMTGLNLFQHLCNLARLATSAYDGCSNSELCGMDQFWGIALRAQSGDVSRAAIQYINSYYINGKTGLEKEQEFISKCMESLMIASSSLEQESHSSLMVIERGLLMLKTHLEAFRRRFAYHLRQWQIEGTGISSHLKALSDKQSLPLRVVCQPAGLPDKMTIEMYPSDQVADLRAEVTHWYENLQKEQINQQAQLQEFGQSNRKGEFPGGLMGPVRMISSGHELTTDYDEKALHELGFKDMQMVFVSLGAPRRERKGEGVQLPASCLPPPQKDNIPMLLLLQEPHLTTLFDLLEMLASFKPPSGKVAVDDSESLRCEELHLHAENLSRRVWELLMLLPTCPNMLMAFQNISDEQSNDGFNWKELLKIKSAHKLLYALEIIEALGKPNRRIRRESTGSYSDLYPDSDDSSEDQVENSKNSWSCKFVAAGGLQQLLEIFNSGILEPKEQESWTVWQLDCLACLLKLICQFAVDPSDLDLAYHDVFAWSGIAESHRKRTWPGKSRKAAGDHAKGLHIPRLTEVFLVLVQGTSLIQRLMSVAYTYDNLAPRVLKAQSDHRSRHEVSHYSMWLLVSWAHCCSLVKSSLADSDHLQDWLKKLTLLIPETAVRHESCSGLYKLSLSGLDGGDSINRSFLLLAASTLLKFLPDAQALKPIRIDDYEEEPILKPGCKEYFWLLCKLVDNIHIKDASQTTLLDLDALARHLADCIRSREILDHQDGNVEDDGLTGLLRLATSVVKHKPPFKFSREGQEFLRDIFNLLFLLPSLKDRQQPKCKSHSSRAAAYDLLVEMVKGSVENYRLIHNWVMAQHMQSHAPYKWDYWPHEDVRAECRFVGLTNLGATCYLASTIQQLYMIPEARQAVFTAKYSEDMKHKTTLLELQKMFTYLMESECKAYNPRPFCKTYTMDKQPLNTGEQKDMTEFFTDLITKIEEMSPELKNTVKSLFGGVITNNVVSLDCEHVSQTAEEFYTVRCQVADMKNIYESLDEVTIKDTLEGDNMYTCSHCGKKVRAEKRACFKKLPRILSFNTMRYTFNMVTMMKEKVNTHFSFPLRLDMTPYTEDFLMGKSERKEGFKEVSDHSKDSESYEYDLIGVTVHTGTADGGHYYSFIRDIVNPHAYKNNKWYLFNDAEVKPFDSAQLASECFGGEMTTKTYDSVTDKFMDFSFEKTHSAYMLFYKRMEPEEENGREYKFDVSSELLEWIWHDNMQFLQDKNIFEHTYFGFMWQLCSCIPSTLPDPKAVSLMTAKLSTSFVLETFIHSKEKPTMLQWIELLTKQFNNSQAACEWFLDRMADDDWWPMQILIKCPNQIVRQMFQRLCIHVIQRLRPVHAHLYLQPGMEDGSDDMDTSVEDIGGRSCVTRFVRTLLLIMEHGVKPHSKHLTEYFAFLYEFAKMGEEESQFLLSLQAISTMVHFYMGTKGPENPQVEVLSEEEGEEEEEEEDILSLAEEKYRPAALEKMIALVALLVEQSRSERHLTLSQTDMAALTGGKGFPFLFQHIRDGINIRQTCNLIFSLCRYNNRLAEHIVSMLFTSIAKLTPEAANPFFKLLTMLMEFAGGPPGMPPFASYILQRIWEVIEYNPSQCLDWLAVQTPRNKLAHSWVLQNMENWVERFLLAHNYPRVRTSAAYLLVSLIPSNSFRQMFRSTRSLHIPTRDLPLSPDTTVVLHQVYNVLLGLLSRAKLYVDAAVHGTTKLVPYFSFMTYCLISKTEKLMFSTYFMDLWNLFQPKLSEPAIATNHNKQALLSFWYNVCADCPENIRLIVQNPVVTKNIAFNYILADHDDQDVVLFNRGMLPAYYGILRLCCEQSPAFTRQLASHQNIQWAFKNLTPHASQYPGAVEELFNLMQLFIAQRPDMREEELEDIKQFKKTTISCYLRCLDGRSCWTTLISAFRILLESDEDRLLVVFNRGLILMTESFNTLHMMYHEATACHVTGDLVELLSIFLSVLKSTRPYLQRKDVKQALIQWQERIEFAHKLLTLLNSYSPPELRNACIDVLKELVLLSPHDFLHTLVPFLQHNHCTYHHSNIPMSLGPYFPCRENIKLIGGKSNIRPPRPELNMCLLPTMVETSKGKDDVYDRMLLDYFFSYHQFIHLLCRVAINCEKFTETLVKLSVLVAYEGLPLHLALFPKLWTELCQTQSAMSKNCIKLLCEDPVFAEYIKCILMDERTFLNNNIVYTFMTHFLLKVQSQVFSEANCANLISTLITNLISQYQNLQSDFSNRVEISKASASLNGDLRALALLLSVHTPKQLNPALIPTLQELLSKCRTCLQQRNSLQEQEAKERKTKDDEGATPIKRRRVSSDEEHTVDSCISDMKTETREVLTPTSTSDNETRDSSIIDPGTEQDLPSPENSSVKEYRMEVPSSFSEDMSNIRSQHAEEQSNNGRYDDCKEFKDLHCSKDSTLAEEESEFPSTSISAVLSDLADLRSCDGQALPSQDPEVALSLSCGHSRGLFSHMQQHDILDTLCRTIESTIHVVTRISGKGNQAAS
Summary of the method: (§1)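 Labelled DUBs from HEK293T lysate were NeutrAvidin-enriched, digested with LysC and trypsin, and run by diaPASEF LC-MS/MS. Before that, each 495 µg sample in Tris/CHAPS/IGEPAL buffer with protease inhibitors was treated in triplicate with fragment at 200 µM or vehicle for 3 h, then with Biotin-Ahx-Ub-VS at 0.5 µM final for 1 h. Values are average log2 ratios of fragment over vehicle by unpaired t-test, based on global-median-normalised Spectronaut label-free quantities from proteins with ≥2 unique peptides.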

USP36 = target: T1, USP36 (UniProt Q9P275)
T1 sequence (whole entry): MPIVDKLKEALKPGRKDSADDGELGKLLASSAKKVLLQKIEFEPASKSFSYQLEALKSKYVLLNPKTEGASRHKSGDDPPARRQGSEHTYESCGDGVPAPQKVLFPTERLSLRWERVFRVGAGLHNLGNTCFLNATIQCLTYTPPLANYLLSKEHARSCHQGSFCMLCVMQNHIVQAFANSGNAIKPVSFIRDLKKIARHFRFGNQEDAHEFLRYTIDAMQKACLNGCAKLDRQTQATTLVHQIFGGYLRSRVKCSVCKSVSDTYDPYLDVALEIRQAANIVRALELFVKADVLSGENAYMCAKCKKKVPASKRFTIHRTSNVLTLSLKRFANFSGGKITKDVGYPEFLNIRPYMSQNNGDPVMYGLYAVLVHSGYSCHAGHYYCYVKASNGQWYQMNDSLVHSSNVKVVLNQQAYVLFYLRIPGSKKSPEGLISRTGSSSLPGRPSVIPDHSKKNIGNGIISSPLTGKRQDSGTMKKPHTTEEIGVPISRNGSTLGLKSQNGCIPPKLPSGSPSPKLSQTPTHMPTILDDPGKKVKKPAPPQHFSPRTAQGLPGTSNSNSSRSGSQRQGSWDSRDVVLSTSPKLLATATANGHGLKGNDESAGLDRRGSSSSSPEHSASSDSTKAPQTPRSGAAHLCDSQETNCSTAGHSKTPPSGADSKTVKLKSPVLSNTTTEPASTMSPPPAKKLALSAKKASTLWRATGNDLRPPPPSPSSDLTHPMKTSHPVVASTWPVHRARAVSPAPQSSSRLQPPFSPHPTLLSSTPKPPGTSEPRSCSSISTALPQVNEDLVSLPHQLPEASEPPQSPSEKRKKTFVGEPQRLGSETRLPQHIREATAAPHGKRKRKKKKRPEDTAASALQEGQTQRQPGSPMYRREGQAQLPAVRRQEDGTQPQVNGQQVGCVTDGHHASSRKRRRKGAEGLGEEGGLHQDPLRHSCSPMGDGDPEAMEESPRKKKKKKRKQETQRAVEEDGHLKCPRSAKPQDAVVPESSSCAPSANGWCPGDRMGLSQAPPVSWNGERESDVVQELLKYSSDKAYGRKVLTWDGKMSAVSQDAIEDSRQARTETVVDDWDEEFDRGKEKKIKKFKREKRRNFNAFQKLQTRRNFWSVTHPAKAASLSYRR
Summary of the method: as §1

USP38 = target: T2, USP38 (UniProt Q8NB14)
T2 sequence (whole entry): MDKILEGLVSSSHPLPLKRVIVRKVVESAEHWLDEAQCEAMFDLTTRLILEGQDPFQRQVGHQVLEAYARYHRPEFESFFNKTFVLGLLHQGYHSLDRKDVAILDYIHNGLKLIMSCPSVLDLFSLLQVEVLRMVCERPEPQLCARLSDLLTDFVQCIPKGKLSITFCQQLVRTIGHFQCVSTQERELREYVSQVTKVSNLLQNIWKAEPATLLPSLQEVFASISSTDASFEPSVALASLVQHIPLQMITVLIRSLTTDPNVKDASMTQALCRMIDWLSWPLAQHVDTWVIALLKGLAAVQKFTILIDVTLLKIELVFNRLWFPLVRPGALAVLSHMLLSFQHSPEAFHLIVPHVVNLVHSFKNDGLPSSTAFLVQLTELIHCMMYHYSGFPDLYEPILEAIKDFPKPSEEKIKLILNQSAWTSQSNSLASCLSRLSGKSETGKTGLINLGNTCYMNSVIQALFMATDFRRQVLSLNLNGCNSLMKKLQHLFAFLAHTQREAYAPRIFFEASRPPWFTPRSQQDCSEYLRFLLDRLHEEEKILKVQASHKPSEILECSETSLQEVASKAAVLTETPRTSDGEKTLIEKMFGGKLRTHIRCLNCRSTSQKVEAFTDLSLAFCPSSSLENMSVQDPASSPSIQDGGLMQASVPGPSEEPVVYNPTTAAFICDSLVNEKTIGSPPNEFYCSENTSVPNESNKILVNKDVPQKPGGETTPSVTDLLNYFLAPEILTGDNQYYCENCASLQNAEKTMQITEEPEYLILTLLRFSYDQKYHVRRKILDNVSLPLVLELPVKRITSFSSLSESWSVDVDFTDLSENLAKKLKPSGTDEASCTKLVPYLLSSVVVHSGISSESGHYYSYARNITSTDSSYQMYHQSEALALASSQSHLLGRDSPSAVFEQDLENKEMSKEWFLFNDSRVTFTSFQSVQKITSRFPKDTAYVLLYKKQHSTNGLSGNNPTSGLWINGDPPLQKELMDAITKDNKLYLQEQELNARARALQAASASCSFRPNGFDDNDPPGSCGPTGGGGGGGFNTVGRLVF
Summary of the method: as §1

USP39 = target: T3, USP39 (UniProt Q53GS9)
T3 sequence (whole entry): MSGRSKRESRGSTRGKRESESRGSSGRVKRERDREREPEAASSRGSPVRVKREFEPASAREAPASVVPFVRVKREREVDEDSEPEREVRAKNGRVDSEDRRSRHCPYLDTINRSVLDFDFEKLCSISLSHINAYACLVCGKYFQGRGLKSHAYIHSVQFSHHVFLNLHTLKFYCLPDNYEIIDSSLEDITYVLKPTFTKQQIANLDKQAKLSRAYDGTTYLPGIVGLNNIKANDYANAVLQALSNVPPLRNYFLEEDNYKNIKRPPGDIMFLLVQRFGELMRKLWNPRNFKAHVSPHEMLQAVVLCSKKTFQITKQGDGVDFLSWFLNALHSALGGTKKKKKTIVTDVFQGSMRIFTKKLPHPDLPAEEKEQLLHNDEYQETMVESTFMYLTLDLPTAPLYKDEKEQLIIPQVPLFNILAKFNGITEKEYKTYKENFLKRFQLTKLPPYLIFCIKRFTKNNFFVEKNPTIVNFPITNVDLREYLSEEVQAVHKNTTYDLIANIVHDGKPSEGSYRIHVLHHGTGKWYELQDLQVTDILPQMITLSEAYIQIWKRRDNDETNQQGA
Summary of the method: as §1

USP4 = target: T4, USP4 (UniProt Q13107)
T4 sequence (whole entry): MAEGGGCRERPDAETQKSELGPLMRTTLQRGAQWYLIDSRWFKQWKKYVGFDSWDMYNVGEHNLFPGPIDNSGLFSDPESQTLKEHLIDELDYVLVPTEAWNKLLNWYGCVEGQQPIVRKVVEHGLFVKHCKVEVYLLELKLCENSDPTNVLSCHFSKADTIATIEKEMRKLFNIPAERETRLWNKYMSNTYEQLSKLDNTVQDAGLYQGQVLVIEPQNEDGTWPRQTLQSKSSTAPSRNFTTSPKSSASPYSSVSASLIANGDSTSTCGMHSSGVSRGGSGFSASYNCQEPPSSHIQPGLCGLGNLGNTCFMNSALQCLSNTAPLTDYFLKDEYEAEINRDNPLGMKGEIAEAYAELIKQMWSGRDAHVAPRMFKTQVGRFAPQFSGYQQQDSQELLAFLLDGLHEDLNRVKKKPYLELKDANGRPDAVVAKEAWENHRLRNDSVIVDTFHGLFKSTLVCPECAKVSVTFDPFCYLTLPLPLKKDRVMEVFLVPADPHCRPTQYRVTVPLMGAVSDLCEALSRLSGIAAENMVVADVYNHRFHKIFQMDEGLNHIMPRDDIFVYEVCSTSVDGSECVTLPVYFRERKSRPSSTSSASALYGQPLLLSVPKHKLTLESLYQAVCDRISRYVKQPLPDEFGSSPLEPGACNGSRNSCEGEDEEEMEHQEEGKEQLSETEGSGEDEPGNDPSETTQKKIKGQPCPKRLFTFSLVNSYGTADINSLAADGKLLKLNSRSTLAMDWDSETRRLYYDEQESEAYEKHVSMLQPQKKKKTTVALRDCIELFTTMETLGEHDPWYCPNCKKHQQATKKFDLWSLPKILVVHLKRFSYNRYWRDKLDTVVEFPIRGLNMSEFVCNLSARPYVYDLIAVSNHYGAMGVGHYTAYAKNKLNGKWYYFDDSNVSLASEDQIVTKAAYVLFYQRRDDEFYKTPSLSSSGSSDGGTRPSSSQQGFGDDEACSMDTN
Summary of the method: as §1

Measured: log2 ratio of Biotin-Ahx-Ub-VS probe labelling

Cl.O=C(CCl)N[C@H]1C[C@@H](n2cccn2)C1
inactive: USP34 -0.109 | USP36 0.0625 | USP38 0.192 | USP39 0.31 | USP4 -0.0753
